Screens as filed in PubChem.
HepG2 tox = kills HepG2 cells in TGF-b inhibitor counter-screen | Potency, µM (doses to about 46.1 µM), for inactives: at the highest dose activity change, negative = cytotoxicity, usual class: cytotoxic | HepG2 CAGA-GFP viability, ATP luminescence, 18 h | actives 0.76% (n = 410,000)
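CellTiter-Glo luminescence gave cytotoxicity after 18 hours at 37 degrees C. The cells were HepG2 CAGA-GFP in 1% FBS DMEM, stimulated with 500 pg/mL TGF-beta after compound addition. %Activity was normalised to no-cell wells (complete cell-killing) and DMSO (no toxicity), and curves were fitted and classified.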
ATXN2 expr inh = inhibitors of ATXN2 expression; HEK-293 ATXN2-luciferase reporter, luminescence, 24 h; Potency, µM (titrated, usually from 57 µM), for the others: at the top dose activity change, negative = inhibition, actives largely listed as inhibitors; actives 0.72% (n = 360,000); AID 1745845; also: % is scaled to controls: 0 for no effect and ±100 for the full control effect; nearly all actives have a fitted effect of over 55% in size
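qHTS (up to 57 uM final) was run with 24 h compound exposure of reporter cells at 37 °C. Each well was multiplexed: SteadyGlo luminescence measured ATXN2-luciferase expression after a fluorogenic Gly-Phe-AFC viability readout (25 uM final).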
TGFb inhibitor = inhibitors of TGF-b signaling. Potency, µM (titrated, usually from 46.1 µM), inactives show at the top dose activity, negative = inhibition, actives largely listed as inhibitors. AID 588855. actives 1.2% (n = 410,000). HepG2 CAGA-GFP TGF-b/SMAD3 reporter, GFP fluorescence, 18 h; TGF-beta stimulated, 500 pg/mL final; also: % is scaled to controls: 0 for no effect and ±100 for the full control effect; nearly all actives have a fitted effect of over 65% in size
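GFP signal (ex488/em500-530) from TGF-beta-stimulated HEPG2 CAGA-GFP cells, 500 pg/mL final, 18 h at 37 degrees C in DMEM plus 1% FBS, normalized to unstimulated and DMSO-stimulated controls.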
ATXN viability = reduces viability in counter-screen for ATXN expression inhibitors. AID 651635. Potency, µM (highest dose often 56.7 µM), usual class: cytotoxic. S2 cells (HEK-293 line with an ATXN2-luciferase reporter) viability, CellTiter-Fluor protease fluorescence, 24 h. actives 0.49% (n = 400,000); also: nearly all actives have a fitted effect of over 40% in size
HT1080 IDH1KD tx = kills HT-1080 cells with IDH1 knockdown. AID 686971. Potency, µM (titrated, usually from 46.1 µM), for the others: at the top dose activity, negative = toxicity, hits mostly cytotoxic. actives 2% (n = 360,000). HT-1080 IDH1 knockdown viability, ATP luminescence, 48 h;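 also: 0% = DMSO wells and -100% = cell-free medium wells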
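Assay cells: HT-1080 with IDH1 knockdown, 750 per well, RPMI/5% FBS. Exposure: 48 h at 37 °C following 2 h pre-incubation. Read: CellTiter-Glo luminescence; fitted concentration-response, curve class assigned.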
HT1080NT lethal = kills 2HG-producing HT-1080-NT fibrosarcoma cells; HT-1080-NT fibrosarcoma viability, CellTiter-Glo ATP luminescence, 48 h; Potency, µM (series often up to 46.1 µM), for inactives: at the top dose activity, negative = less viability, hits mostly cytotoxic; actives 1.6% (n = 360,000); AID 686970;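 also: NT is the 2HG producing partner of a matched IDH1 knockdown line; 0% = DMSO-treated cells and -100% = media-only wells without cells; nearly all actives have a fitted effect of over 55% in size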
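750 cells/well, RPMI + 5% FBS; 2 h settle, compound pin-transfer, 48 h at 37 degrees C. CellTiter-Glo 10 min RT, luminescence. Normalized to DMSO and media-only wells.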
* hit, by the source's call; i = inactive; u = inconclusive; x = no result given; [ ] = dose if it differs, or a comment. Sampled rows, rich in hits. Any-hit rate of the full collection: about 3.9%. Calls follow the shape of the dose curve; as a rule, active = well fitted curve in the direction sought with a large enough effect; inconclusive = small, poorly fitted or top-dose-only effect, or another doubt; inactive = no such curve, though single readings can be large; an effect the other way counts as inactive or inconclusive. Potency is read from the fitted curve at half-maximal effect.

SMILES | HepG2 tox | ATXN2 expr inh | TGFb inhibitor | ATXN viability | HT1080 IDH1KD tx | HT1080NT lethal
CCOC(=O)C1CCN(c2ccc(-c3cccs3)nn2)CC1 | 7.1µM* | 9% | 4% | i | u | u
COc1ccc(/C=N/Nc2cc(C)nc3ccc(OC)cc23)c(OC)c1 | -107% | u | 10µM* | x | 5.2µM* | 23µM*
COc1cc(-c2nnc(NC(=O)CCS(=O)(=O)c3ccccc3)o2)cc(OC)c1OC | -40% | 57% | 11µM* | u | u | 21µM*
CCS(=O)(=O)c1ncc(Cl)c(C(=O)N(Cc2ccccc2)c2ccc(OC)cc2)n1 | 3.2µM* | x | 3.2µM* | x | x | x
COC(=O)c1c(C)oc2ccc(N(C(=O)c3ccncc3)S(=O)(=O)c3ccc(C)cc3C)cc12 | 4% | u | u | i | u | 23µM*
CCCC[C@@H]1Cc2[nH][nH]c(=O)c2[C@H](c2cccc3ccccc23)O1 | x | -12% | x | i | 26µM* | u
CS(=O)(=O)c1nc(-c2ccc(F)cc2)cc(C(F)(F)F)n1 | 11µM* | u | u | u | 8.2µM* | 21µM*
COc1ccc(-c2cc(C(=O)N/N=C/c3ccc4c(c3)OCO4)c3ccccc3n2)c(OC)c1 | 11µM* | 120% | -1% | i | -23% | -21%
Cc1ccc(OCCN2CCN(C(=O)CCC(=O)Nc3nnc(CC(C)C)s3)CC2)cc1 | -80% | -17% | 11µM* | i | 9.2µM* | u
O=C(/C=C/c1ccco1)NCc1ccc2c(c1)OCO2 | 5% | 0%[11.3 µM] | 5% | i | 0% | -8%
CCc1ccc(NC(=O)NCCc2c(C)nn(C)c2C)cc1 | 3% | 10% | 1% | i | x | x
O=C(CCC1CCCN(C(=O)c2ccco2)C1)NCc1ccccc1F (configuration not stated) | 1% | 7% | 3% | i | -29% | -15%
CC(=O)c1cccc(-c2ccnc3c2CC(C(=O)NCc2ccco2)O3)c1 (configuration not stated) | -31% | -11% | 9% | u | 1.3µM* | u
Cc1ccccc1OCC(=O)NCC(=O)OCc1cccc2ccccc12 | -1% | x | -3% | x | x | x
CCn1c(CN2CCCCC2)nc2cc(NC(=O)COc3ccc(C(C)(C)C)cc3)ccc21 | -3% | -8% | 0% | i | x | x
COc1ccc(NC(=O)c2oc3ccccc3c2NC(=O)Cc2cccs2)c(OC)c1 | -21% | -27% | 0% | i | x | x
CCOC(=O)/C(=C\c1cccc(O)c1)c1nc2sc(C)c(C)c2c(=O)[nH]1 | -61% | 16µM* | u | u | u | u
CCOC(=O)C1=C(C)NC(=O)NC1c1ccc(N(C)C)cc1 (configuration not stated) | -17% | -5% | 0% | i | -1% | -2%
COc1ccc(NC(=O)CCN2C(=O)[C@@H]3[C@H](C2=O)[C@H]2C=C[C@@H]3C2)cc1 | -9% | 2% | 2% | i | u | 18µM*
CC(C)C[C@H](NC(=O)c1nc[nH]c1C(=O)NCc1ccc(CNC(=O)OC(C)(C)C)cc1)C(=O)OC(C)(C)C | -24% | -18% | u | u | u | -11%
O=C(Cn1nc(-c2ccc(Cl)cc2)c2ccccc2c1=O)Nc1cccc(Br)c1 | -8% | 11% | -12% | i | x | x
C=CC[C@@H](CC(=O)N(CCO)Cc1ccccc1)C(=O)N[C@H](COC(=O)[C@@H](CC=C)Cc1ccc(F)cc1)C(C)(C)C | -9% | 0% | u | u | u | u
COc1cc(C(=O)Oc2ccc(/C=N/NC(=O)c3ccncc3)cc2)cc(OC)c1OC | 5% | -1% | 5% | i | -12% | -19%
O=C(Nc1ccc([N+](=O)[O-])cc1Cl)c1ccccc1O | -35% | x | u | x | x | x
O=C1c2cccc3cccc(c23)C(=O)N1Cc1cccnc1 | 22% | 17% | -18% | i | 4% | 2%
SMILES | HepG2 tox | ATXN2 expr inh | TGFb inhibitor | ATXN viability | HT1080 IDH1KD tx | HT1080NT lethal
COc1ccc(Cl)cc1C1CC(=O)Nc2cc3c(cc21)OCCO3 (configuration not stated) | 7% | x | u | x | x | x
N#Cc1sc2nc(N3CCCCC3)c3c(c2c1N)CCCC3 | -100% | -22% | 11µM* | i | u | u
Clc1ccc(OCc2nnc3n2N=C(c2ccc4c(c2)OCCO4)CS3)c(Cl)c1 | -39% | x | u | x | 8.9µM* | 10µM*
CC(C)(C)COc1ccc(-n2cc(C(=O)O)cn2)cc1C#N | x | 103% | x | x | x | x
O=C1[C@@H]2Cc3c([nH]c4ccccc34)C(c3cccc(Br)c3)N2C(=O)CN1C1CCN(Cc2ccccc2)CC1 (some centres not stated) | -44% | u | 16µM* | u | 23µM* | u
COc1ccc(-c2cc3nc(-c4ccccc4)cc(N4CCN(C(C)=O)CC4)n3n2)cc1 | -28% | u | 0% | u | 16µM* | u
Cc1ccc(-n2cc(CNCCn3nc(C)cc3C)c(-c3ccc(F)cc3)n2)cc1 | -65% | u | u | u | u | 21µM*
O=C(N/N=C/c1cccs1)c1cccc2cc[nH]c12 | -27% | 52% | 3% | i | 16µM* | u
c1ccc(-c2noc(-c3cccnc3)n2)nc1 | -50% | -29% | 3% | u | -29% | -12%
Nc1ccc(/C=C/c2ccnc3ccccc23)c(N)c1 | -58% | x | -27% | x | x | x
CCOc1ccc(S(=O)(=O)N2CCOCC2)c2ccccc12 | 1% | -12% | -1% | i | -8% | -2%
Cc1ccc2c(c1)c1c3n2CCN(C(=O)C2CC2)C3CCC1 (configuration not stated) | -9% | 5% | 5% | i | 8% | -2%
Cc1ccc(Nc2cc(C)nc(NCc3ccccc3)n2)cc1 | -111% | x | u | i | 18µM* | 21µM*
COc1cc2cc(CNc3ccccc3)c(=O)n(CC(=O)Nc3cc(C)cc(C)c3)c2cc1OC | -16% | 12% | 1% | i | x | x
Cc1cc(C(=O)NCC2CCC3(CCN(Cc4ccc(F)cc4)CC3)O2)n(C)n1 (configuration not stated) | x | x | x | i | x | x
Cc1ccc(CNC(=O)C2CCCN(Cc3nc(-c4cccc(C)c4)oc3C)C2)cc1 (configuration not stated) | 16µM* | x | u | x | x | x
CCC1Oc2ccc(C)cc2N(CC(=O)N(Cc2cccnc2)Cc2ccc(C)o2)C1=O (configuration not stated) | -31% | -16% | -13% | i | -5% | -19%
